Results filed as inconclusive are left out. A call without a number means that no potency is given here. Active and inactive are the calls of the source. Calls follow the shape of the full dose curve.

The target in the assay is Beta-2 adrenergic receptor (Homo sapiens) (UniProt P07550). In words: Adrenergic beta2 receptor (ADRB2) small molecule agonists, cell-based qHTS assay (AID 1963593).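 Also: CHO cells stably overexpressing human ADRB2.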 In short, it runs like this: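 CHO cells stably over-expressing ADRB2 were plated overnight at 37C, then dosed with compounds plus a stimulation mix containing 100uM IBMX and 25uM Ro-20-1724 for 0.5hr at room temperature. cAMP was measured by HTRF competition, 1hr.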
Chain of Beta-2 adrenergic receptor (Homo sapiens) (P07550 whole entry, looked up): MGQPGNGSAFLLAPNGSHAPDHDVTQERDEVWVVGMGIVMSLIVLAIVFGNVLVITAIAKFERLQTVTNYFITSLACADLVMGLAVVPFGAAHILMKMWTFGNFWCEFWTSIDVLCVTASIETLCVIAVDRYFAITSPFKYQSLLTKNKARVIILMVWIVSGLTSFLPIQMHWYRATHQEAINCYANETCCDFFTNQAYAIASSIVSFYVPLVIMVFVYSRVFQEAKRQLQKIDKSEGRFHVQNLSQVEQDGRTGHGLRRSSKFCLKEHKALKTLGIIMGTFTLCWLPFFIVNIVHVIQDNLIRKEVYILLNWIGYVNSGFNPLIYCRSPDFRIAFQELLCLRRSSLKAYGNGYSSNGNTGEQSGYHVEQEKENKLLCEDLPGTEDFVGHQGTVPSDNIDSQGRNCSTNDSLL
For orientation: Quantitative high-throughput screening tests each substance at several concentrations.

`COc1ccc(OC)c(N=Nc2c(O)ccc3ccccc23)c1`: the Potency result was “inactive”.
With `CCOC(=O)C(Br)c1ccccc1` (configuration not stated), the Potency result was “inactive”.
In the case of `CCN(CC)CCOc1ccccc1C(=O)CCc1ccccc1` it was “inactive”; in that of `O=C(Nc1cccc(C2=NCCN2)c1)Nc1cccc(C2=NCCN2)c1`, “inactive”.
In the case of `CC(CN(C)C)C(C)(O)Cc1ccc(Cl)cc1` (configuration not stated) it was “inactive”.
Regarding `CC1CCc2cc(F)cc3c(=O)c(C(=O)O)cn1c23` (configuration not stated), the Potency entry is “inactive”.
Then `CC(=O)OC1CCCCC1C(C)(C)C` (configuration not stated), with “inactive”.
For the compound `CCCC(C)C(=O)OCC` (configuration not stated), the Potency result was “inactive”.
Then `Cc1ccc2cccnc2c1`, with “inactive”.
As for `C#CC(C)N(C)C(=O)Nc1ccc(Cl)cc1` (configuration not stated), the Potency entry was “inactive”.
`CC(C)SCc1ccco1`: the Potency result is “inactive”.
Consider `O=C1c2ccccc2C(=O)N1CCl`, for which the Potency result is “inactive”.

Values taken from PubChem BioAssay (Tox21).
